Measurements: PubChem BioAssay (NCATS)
A number with no mark means an inactive call. Records with an inconclusive call do not appear. Activity calls are given as the source filed them. Unless noted, calls follow the shape of the dose curve; as a rule, active = well fitted curve in either direction with a large enough effect (not every such curve was filed as active); inconclusive = small, poorly fitted or top-dose-only effect, or another doubt; inactive = flat fitted curve, though single readings scatter.

Legend:
[1] = AP1 Signaling Pathway (AID 357); details: ME-180 AP-1-bla reporter, EGF-induced, beta-lactamase ratio, 5 h; at 17.2 µM (top of the series) unless noted;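 also: ME-180 reporter cells stimulated with EGF at its EC50 level; % is scaled to controls: 0 for no effect and ±100 for the full control effect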
How it was run: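 AP-1-bla ME-180 cells, Opti-MEM + 0.5% dialyzed FBS, plated overnight 37 °C. Cpd titration + EC50 EGF, 5 h 37 °C. CCF4 2.5 h RT; ex 405, em 460/530 ratio → %activity, AC50.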

[2] = NFAT Signaling Pathway (AID 444); details: Jurkat NFAT-bla M1, carbachol, beta-lactamase ratio, 5 h; at 17.2 µM (top of the series) unless noted;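 also: carbachol stimulus at about its EC50 of 1 µM final; % is scaled to controls: 0 for no effect and ±100 for the full control effect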
How it was run: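 Jurkat cells with NFAT-driven β-lactamase reporter and co-expressed M1 receptor, stimulated with carbachol (final 1 uM, ~EC50), compound titration, 5 h at 37 °C. CCF4 loaded 1 h at RT; 460/530 nm ratio gave %activity and AC50.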

[3] = Stat Signaling Pathway (AID 446); details: ME-180 SIE beta-lactamase reporter, IL-6 stimulated, 5 h; at 17.2 µM (top of the series) unless noted;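 also: ME-180 cervical cancer cells given 40 pM IL-6 alongside compound; SIE-controlled beta-lactamase reporter measured as 460/530 nm FRET emission ratio; % is scaled to controls: 0 for no effect and ±100 for the full control effect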
How it was run: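 ME-180 SIE-bla cells; overnight plating; cpd + IL-6 40 pM, 5 h, 37 C; LiveBLAzer 2.5 h RT; 460/530 nm emission ratio. Normalized to 300 pM IL-6 and 125 nM JAK inhibitor controls.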

[4] = target: Glucocorticoid receptor (Homo sapiens) (UniProt P04150); test: GR-GFP Redistribution (AID 450;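 active = compounds whose dose series gives a full or clear partial fitted curve of increased nuclear translocation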; also: potency is read from the fitted curve at half-maximal effect)
Glucocorticoid receptor (Homo sapiens), sequence (P04150 whole entry, looked up): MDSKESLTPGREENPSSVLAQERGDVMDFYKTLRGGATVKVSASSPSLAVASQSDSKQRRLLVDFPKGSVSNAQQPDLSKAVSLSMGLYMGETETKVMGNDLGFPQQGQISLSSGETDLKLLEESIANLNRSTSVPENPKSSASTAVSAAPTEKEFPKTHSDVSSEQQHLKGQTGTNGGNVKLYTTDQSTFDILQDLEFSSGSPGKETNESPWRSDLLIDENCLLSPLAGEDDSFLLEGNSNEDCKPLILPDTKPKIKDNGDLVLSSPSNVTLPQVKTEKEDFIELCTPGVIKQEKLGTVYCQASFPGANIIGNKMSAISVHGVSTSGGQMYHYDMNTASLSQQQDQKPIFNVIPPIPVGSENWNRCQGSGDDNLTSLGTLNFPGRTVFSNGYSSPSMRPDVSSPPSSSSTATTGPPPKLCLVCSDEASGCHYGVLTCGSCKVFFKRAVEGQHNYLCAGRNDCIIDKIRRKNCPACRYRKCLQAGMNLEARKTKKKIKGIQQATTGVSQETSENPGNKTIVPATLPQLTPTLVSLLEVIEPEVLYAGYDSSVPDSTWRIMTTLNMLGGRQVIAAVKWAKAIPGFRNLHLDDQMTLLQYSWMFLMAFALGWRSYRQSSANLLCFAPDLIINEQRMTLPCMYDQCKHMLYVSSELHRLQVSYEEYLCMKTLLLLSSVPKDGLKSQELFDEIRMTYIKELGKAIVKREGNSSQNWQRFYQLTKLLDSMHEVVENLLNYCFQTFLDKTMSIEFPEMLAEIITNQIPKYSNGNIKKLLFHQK

| Structure (SMILES) | activity change, negative = inhibition [1] [%] | activity change, negative = inhibition [2] | activity, negative = inhibition [3] [%] | Potency [4] [µM] |
| --- | --- | --- | --- | --- |
| CC(=O)Nc1ccc(S(=O)(=O)Nc2nc3n(n2)C(c2ccccc2)CC(=O)N3)cc1 (stereo not given) | 4.99 | 2.5% | 1.09 | > 20.6 |
| CCOCCN(C(=O)COC)c1cccc(OC)c1 | 20.2 | 2.78% | 6.59 | > 20.6 |
| COC(=O)c1ccc(=O)n(Cc2ccco2)c1 | 4.81 | -1.77% | -2.94 | > 20.6 |
| Cc1nc(-c2coc3cc(OCC(=O)O)ccc3c2=O)cs1 | 7.54 | -2.11% | 3.59 | > 20.6 |
| CCOC(=O)NC(Nc1cc(C)on1)(C(F)(F)F)C(F)(F)F | 20.3 | -2.55% | 12.3 | > 20.6 |
| COc1ccc(C=NCCCN2CCOCC2)cc1 | -8.54 | -2.1% | -3.86 | > 20.6 |
| O=c1c2ccccc2ncn1Cc1ccco1 | 14.1 | -4.44% | 2.8 | > 20.6 |
| CCCCCCn1c(C(C)O)nc2ccccc21 (stereo not given) | 0.304 | 5.62% | -3.73 | > 20.6 |
| Cc1nnc2n(C3CCCCC3)c(=O)c3c4c(sc3n12)COC(C)(C)C4 | 4.48 | 5.64% | 0.172 | > 20.6 |
| CCCC1Cc2c(sc3nc(SC)nc(N)c23)CO1 (stereo not given) | -3.09 | -10.7% | -1.16 | > 20.6 |
| CN(C)CCCOC(=O)C1c2ccccc2Oc2ccccc21 | 9.34 | -63.3% (active) | -0.433 | > 20.6 |
| O=C(CN1C(=O)c2ccccc2S1(=O)=O)c1ccccc1 | 9.24 | -11.7% | 3.52 | > 20.6 |
| COC(=O)c1sccc1NC(=O)c1c(C)cc(=O)oc1C | 9.11 | 8.6% | -6.64 | > 20.6 |
| O=C(O)c1ccc(COCC(F)(F)C(F)F)o1 | 10.1 | 28.1% | 2.03 | > 20.6 |
| CSC(=Nc1ccccc1)C1=C(O)COC1=O | 3.1 | 4.52% | -5.43 | > 20.6 |
| CC1(C2(O)CC(c3ccccc3)ON2)CCCCC1 (stereo not given) | 11.4 | -10.5% | -1.99 | > 20.6 |
| COc1ccc2oc(=O)c(-c3nc(C)cs3)cc2c1 | 19.7 | -8.83% | 17.3 | > 20.6 |
| CC(=O)Nc1cccc(NC(=O)CSc2nc(C)c(C)c(C)c2C#N)c1 | -13.8 | 8.76% | -4.2 | > 20.6 |
| CCC1=Nc2ccccc2NC2=C1C(=O)CCC2 | 16.1 | -0.948% | -3.13 | > 20.6 |
| CC12CCC(C(=O)N(CCC#N)CCC#N)(CC1=O)C2(C)C (stereo not given) | 10.6 | 18.9% | 6.43 | > 20.6 |
| COCCOC(=O)c1c(C)nc(SCC(=O)Nc2ccc(OC)cc2)c(C#N)c1-c1ccco1 | -13.3 | -14.8% | -16.8 | > 20.6 |
| CC(NC(=O)CSc1nnc(COc2ccccc2)o1)c1ccccc1 (stereo not given) | -6.03 | -0.274% | 2.03 | > 20.6 |
| COCc1[nH]nc2c1C(c1ccccc1OC)C(C#N)=C(N)O2 (stereo not given) | -14.7 | -26.9% | -17.1 | > 20.6 |
| CN1c2ccccc2N(C)C1c1c(O)ccc2ccccc12 | -1.37 | -27.9% | -4.67 | > 20.6 |
| CC1(C)CC(=O)C=C(NCCO)C1 | 20.8 | 2.7% | 12.6 | > 20.6 |
